Screens deposited in PubChem by National Center for Advancing Translational Sciences (NCATS).
Pf growth 48h = P. falciparum growth inhibition at 48 hours (one generation). P. falciparum luciferase growth in erythrocytes, 48 h. Potency, µM (top dose mostly 28.7 µM), inactives show at the highest dose activity change, negative = inhibition, most hits filed as inhibitors. 5.9% of 310,000 active; further: potency means the concentration at half of the fitted maximal effect; on the % scale 0 is the no-effect control and ±100 the full control effect
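Firefly luciferase activity from engineered P. falciparum reports growth; inhibitors lower the luminescent signal. Cultures contained 2% hematocrit erythrocytes at 0.1% final parasitemia.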
AMA1 RON2 block = AMA1-RON2 (P. falciparum) interaction inhibition; AlphaScreen AMA1-biotinylated RON2 peptide binding; AID 720542; 0.2% of 360,000 active; Potency, µM (highest dose often 58.2 µM), for inactives: at the highest dose activity change, negative = inhibition, actives largely listed as inhibitors;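 further: potency means the concentration at half of the fitted maximal effect; 0% = vehicle wells and -100% = peptide control; nearly all actives have a fitted effect of over 45% in size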
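AMA1 (3D7) with his tag at 25 nM final met compounds first, then biotinylated RON2 peptide at 25 nM; detection used donor plus acceptor beads, 10 µg/mL apiece, read by AlphaScreen after 30 min at room temperature.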
Cycloheximide cs = counter-screen hit for Shiga toxin inhibitors, cycloheximide | cell reporter, cycloheximide protein synthesis inhibition counterscreen | max response, % | 12% of 300,000 active; in the data active means max response mostly above about 13%, no sharp cut-off; inactive means mostly below about 14%; further: read at 38.3 µM for the half of the compounds with a filed dose; 0% is about no effect
Shiga inhibitor = inhibitors of Shiga toxin in Vero cells; Vero cells, Shiga toxin protein synthesis inhibition reporter; inhibition, % at 38.7 µM; 9.2% of 290,000 active; in the data active means inhibition mostly above about 28%, no sharp cut-off; inactive means mostly below about 43%; further: 0% is about no effect
HCV inhibitor = blocks hepatitis C virus; Huh7.5.1 HCVcc-Cre infection, luciferase reporter, 44 h; Potency, µM (top dose mostly 41.8 µM), for inactives: top-dose activity change, negative = inhibition, usual class: inhibitors; 3.4% of 340,000 active; further: potency means the concentration at half of the fitted maximal effect; on the % scale 0 is the no-effect control and ±100 the full control effect
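A cell-based infection assay in which seeded cells (1,000 per well) receive test compound after 4 h, are inoculated with HCVcc-Cre at approximately 0.5 moi, and are incubated 44 h before luminescence detection.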
Pf growth 96h = inhibits malaria parasite growth, 96 h. P. falciparum luciferase reporter growth, 96 h. Potency, µM (highest dose often 28.7 µM), inactives show at the highest dose activity change, negative = inhibition, hits mostly inhibitors. 6.9% of 320,000 active. AID 504834; further: potency means the concentration at half of the fitted maximal effect; on the % scale 0 is the no-effect control and ±100 the full control effect
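Erythrocytes infected with luciferase-expressing P. falciparum were dispensed at 2% hematocrit and 0.05% parasitemia (final), then incubated with compounds 96 hours at 37 C in 5% CO2. Luminescence after detection reagent addition reported growth.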
Numbers without * were called inactive; u = inconclusive; x = no result shown; + = active, no number; [ ] = remark or other dose. This is a sample that favours compounds with a hit; in the whole collection about 21% have one here. Unless noted, the call rests on the fitted dose curve; in most records, active means well fitted curve in the direction sought with a large enough effect; inconclusive means small, poorly fitted or top-dose-only effect, or another doubt; inactive means no such curve, though single readings can be large; an effect the other way counts as inactive or inconclusive.

SMILES | Pf growth 48h | AMA1 RON2 block | Cycloheximide cs | Shiga inhibitor | HCV inhibitor | Pf growth 96h
Cn1ccnc1SCC(=O)c1cc2ccccc2o1 | 66% | -9% | 45* | 117* | 8% | 2%
O=C(Nc1cccc(Cl)c1)OC1CCCCc2cccnc21 (configuration not stated) | 3.7µM* | -12% | -2 | -9 | -25% | -25%
CCNC(=S)N1CCN(c2nc(-c3cccc(OC)c3)cs2)CC1 | u | 4% | -2 | 13 | u | 10µM*
Cc1nnc(NC(=O)c2ccc3ccccc3c2)s1 | 189% | -4% | 31* | 74* | -9% | 8%
NC(=O)c1c(NC(=O)c2cc3ccccc3o2)sc2c1CCC2 | 4% | 2% | 36* | 72* | -7% | -12%
COc1ccc(CNC(=O)CC2C[C@H](C(=O)N3CCOCC3)[C@@]3(CCC4CCCC4)c4[nH]c5ccccc5c4CCN3C2=O)cc1OC (some centres not stated) | x | 3% | x | x | 7.9µM* | x
CCN(CC)CCCNC(=O)c1ccc2c3n(nc2c1)-c1ccc(Cl)cc1CO3 | u | 16% | x | x | u | u
Cc1cc(C)cc(N=c2c([N+](=O)[O-])nn(-c3ccc4c(c3)OCCO4)n2O)c1 | 49% | u | 17* | 18 | u | 39%
O=C(Nc1ccccn1)c1cccc(S(=O)(=O)N2CCCC2)c1 | 15% | 2% | 1 | -11 | -25% | 6%
Cc1cnc(C(=O)Nc2ccc(S(=O)(=O)N(C(C)C)C(C)C)cc2)cn1 | -29% | -4% | 2 | x | -2% | -21%
Cc1cc(=O)[nH]c(N/N=C/c2ccc(-c3ccc([N+](=O)[O-])cc3)o2)n1 | 17% | 41% | 12* | 36 | 4% | 30%
O=C(c1oc2ccccc2c1CSCc1ccccc1)N1CCN(c2ncccn2)CC1 | u | -15% | -2 | 4 | 11µM* | 17%
CC1CCCC(C)N1C(=O)COC(=O)c1cncc(Br)c1 (configuration not stated) | x | 15% | x | x | 1% | x
O=C(COc1ccc(F)cc1)N1CCCCCCC1 | -7% | -2% | -2 | 15 | 15% | u
COc1ccccc1N1CCN(C(=O)c2c(-c3ccccc3Cl)noc2C)CC1 | u | -10% | 2 | -8 | 11µM* | u
COc1cc(/C=C/c2cc(C(=O)O)c3ccccc3n2)ccc1OC(F)F | 105% | 0% | 1 | 12 | 9% | 408%
O=C(O)c1ccc(N2C(=O)CC(N3CCN(c4cccc(Cl)c4)CC3)C2=O)cc1 (configuration not stated) | -13% | -5% | 9.7* | x | 17% | u
CCC(C)[C@H](NC(=O)N1CCN(c2cccc(C(F)(F)F)c2)CC1)C(=O)OC (some centres not stated) | x | -4% | -5 | -5 | -5% | 5.2µM*
Nc1c(C(=O)N2CCCCC2)sc2nc3c(cc12)CCCC3 | 199% | 22% | 50* | 108* | -6% | 0%
O=C(Cn1ccc(NC(=O)OCc2ccccc2)nc1=O)NCc1nc2ccccc2[nH]1 | 6% | -9% | x | x | 10% | u
O=C(c1ccccc1F)N(Cc1ccc(F)cc1)C1CCS(=O)(=O)C1 (configuration not stated) | -4% | 9% | 1 | 2 | 11% | x
CCOc1ccc(C(C(=O)Nc2ccc(F)cc2)N(C(=O)Cn2nnc3ccccc32)C2CC2)cc1 (configuration not stated) | u | -12% | 8 | 3 | -10% | 4.7µM*
CCOC(=O)Cc1csc(NC(=O)Cc2ccccc2)n1 | 19% | 16% | 2 | -16 | 15% | 5%
Cc1cccc(-n2nc([N+](=O)[O-])c(=NC3CCN(Cc4ccccc4)CC3)n2O)c1 | u | -10% | -1 | -9 | 8.9µM* | u
CCOC(=O)c1c(C)oc2c1c1c(c3ccccc32)OCN(Cc2cccnc2)C1 | u | 18% | 77* | 131* | 6.3µM* | u
SMILES | Pf growth 48h | AMA1 RON2 block | Cycloheximide cs | Shiga inhibitor | HCV inhibitor | Pf growth 96h
CCN(CC(=O)Nc1ccc2c(c1)OCCO2)C(=O)CSCC(=O)Nc1ccc(C)cc1 | u | 12% | x | x | u | 17%
Cc1nn(-c2ccc(N3CCCCC3)nn2)c(C)c1CCC(=O)Nc1cccc(F)c1 | 84% | -3% | 44* | 84* | 14% | u
CN(CC(=O)Nc1cccc(F)c1)C(=O)CCc1nc2cc(S(=O)(=O)N3CCOCC3)ccc2n1C | u | 0% | x | x | 5% | u
S=C(Nc1cccc(Cl)c1)Nc1cccc2cnccc12 | 0% | -10% | 47* | 56* | u | 4.1µM*
O=C(Nc1ccccc1)N(CCCN1CCOCC1)Cc1cc2cc3c(cc2[nH]c1=O)OCCO3 | 13µM* | 5% | -1 | -3 | -14% | -20%
Cn1c(=O)n(Cc2ccc(Cl)cc2)c(=O)c2c1nc1n2CCN1Cc1ccco1 | u | 4% | 14 | -8 | 16µM* | 13µM*
COC(=O)c1c(C)c2c(C)cc3ccccn3c-2c1C(=O)OC | 8% | -25% | 1 | -5 | 10µM* | x
COc1cccc(C#Cc2c(C=O)n(C)c3ccccc23)c1 | 13µM* | 203% | x | x | u | u
CCOC(=O)c1c(-c2ccccc2)oc2ccc(O)c(CN(C)C)c12 | x | 4% | -3 | -7 | -29% | u
COc1cc(OC)c(NC(=O)c2sc3ncn(CC(=O)N4CCOCC4)c(=O)c3c2C)cc1Cl | u | 9% | -10 | -2 | -20% | u
CCc1ccc(C(C(=O)NC(C)(C)CC)N(Cc2ccco2)C(=O)Cn2nnc3ccccc32)cc1 (configuration not stated) | 12µM* | -4% | -1 | 16 | u | 16%
Cc1onc(-c2c(F)cccc2Cl)c1C(=O)N=C(N)N1CCCC1 | 6% | -14% | 1 | 21 | -18% | -10%
COc1cccc(C(=O)NCCn2ccc3ccccc32)c1 | 0% | -1% | 25* | 45* | -16% | 117%
CSc1ccc(S(=O)(=O)N2CCC(C(=O)NCC3CCCO3)CC2)cc1 (configuration not stated) | 0% | 6% | -7 | 7 | 10% | 7%
COc1ccccc1N1CCN(CCCNC(=O)Nc2ccccc2)CC1 | 12µM* | -13% | 3 | 14 | -21% | u
CCOc1ncccc1C(=O)NNC(=O)CSc1ccc(Cl)cc1 | x | 120% | x | x | -21% | x
CC(C)C[C@H]1CN=C(N(C)C)N1CCCCc1ccccc1 | 5.2µM* | -1% | x | x | u | u
N#CC(=Cc1ccc(O)cc1)C(N)=C(C#N)C#N | 0% | 1% | x | x | -2% | 3%
CC(=O)c1cc(CCC(=O)NC2CCCCCC2)oc1C | 10% | 0% | -5 | -6 | -3% | 26%
Cn1c(SCC(=O)Nc2ccc3c(c2)OCCO3)nnc1-c1ccncc1 | 6% | 5% | 13 | 21 | 2% | -2%
Cc1ccc2cc3c(N)c(C(=O)Nc4c(C)[nH]c(=O)[nH]c4=O)sc3nc2c1 | 3% | -6% | -2 | -10 | 4% | u
S=C1SCN(CC2CC2)CN1CC1CC1 | u | 19% | -3 | -11 | u | 5.2µM*
O=C(Nc1ccc2nc3n(c(=O)c2c1)CCCCC3)C(=O)N1CCN(c2ccc(F)cc2)CC1 | u | -4% | -4 | -2 | -16% | u
OCCN1CCN(c2ncnc3c2ncn3[C@H]2CN(Cc3ccc(F)cc3)C[C@@H](CO)O2)CC1 | x | -8% | x | x | x | x
